Active and inactive are the calls of the source.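 Rule for the calls: active = inhibition over a set limit, the all-compound mean plus 3 SD, in both replicate runs; inconclusive = over that limit in just one replicate run; inactive = at or under that limit in both runs.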
Assay: inhibitors of the yeast RAM network, pilot screen, dse1pr::URA3 reporter, 5-FOA selection (AID 869);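 note: 0% = DMSO wells with no growth and 100% = 10 µM 1-NA-PP1 with full growth; RAM network block rescues cells from 5-FOA so hits raise OD615 growth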
Conditions: S. cerevisiae dse1pr::URA3 5-FOA growth, OD615, 2 d; at 10 µM; hits give high values; strain carries analog-sensitive mutant Cbk1 kinase

inhibition, inactive:
COCCOC(=O)C1=C(C)NC2=C(C(=O)CC(C)(C)C2)C1c1ccc2c(c1)OCO2 (centres undefined) 0.175%
COc1cc(OC)cc(C(=O)NCC2CCCO2)c1 (centres undefined) 0.465%
O=C(O)c1ccc2c(c1)N(Cc1cccc(F)c1)C(=O)CS2 0.2%
COc1ccc(S(=O)(=O)Cc2ccc(C(=O)N3CCN(c4cccc(C)c4C)CC3)o2)cc1 1.52%
CCSc1nc2ccccc2n1S(=O)(=O)c1ccccc1 0.395%
CN1CCN(Cc2ccc(-c3ccc(Cl)cc3)o2)CC1 1.56%
CCCn1c2ccccc2c2cc(C(=O)O)ccc21 1.95%
Clc1ccccc1-c1ccc(/C=N/n2cnnc2)o1 1.61%
CCOc1ccc(OCC)c(S(=O)(=O)NCc2ccc3c(c2)OCO3)c1 1.52%
COc1cccc(C2NC(CCSC)(C(=O)O)C3C(=O)N(C(C)C)C(=O)C23)c1O (centres undefined) 1.93%
O=C(NCCCN1CCc2ccccc2C1)C1CCN(c2nnc(-n3cccc3)s2)CC1 2.08%
N#Cc1ccc(N2CCN(C(=O)c3cccc(F)c3)CC2)c(F)c1 2.12%
COC(=O)c1sc2nc3c(cc2c1N)COC(C)(C)C3 1.19%
O=C1CC(c2nc3ccccc3[nH]2)CN1c1ccccc1F (centres undefined) 0.355%
COc1cc2[nH]c(=O)n(CCCC(=O)NCCc3ccccc3)c(=O)c2cc1OC 3.42%
CCOc1ccc(NC(=O)c2ccc(N)cc2)cc1 2.77%
Cc1cc(Nc2ccc(F)cc2)n2nc(C)nc2n1 -0.875%
O=C1Nc2ccccc2C(O)(C(=O)N2CCCCC2)N1c1ccccc1 (centres undefined) 2.2%
CCCCN1C(=O)C(O)(CC(=O)c2ccccc2OC)c2ccccc21 (centres undefined) 1.89%
CCOC(=O)C1=C(C)S/C(=C\N(C)C)C1=O -0.055%
CCC(C)NC(=O)c1ccc(CS(=O)(=O)c2ccc(OC)cc2)o1 (centres undefined) 0.73%
CCCCCSc1nnc2c(n1)OC(C)N(C(C)=O)c1ccccc1-2 (centres undefined) 1.47%
O=C(c1cc(-c2cccc(O)c2)on1)N1CCc2ccccc2C1 0.005%
N=c1n(-c2ccccc2)c(O)cc(=O)n1-c1ccccc1 0.73%
